# Data from PubChem BioAssay AID720554 (ICCB-Longwood Screening Facility, Harvard Medical School, 2013).
# The whole screen tested about 12,000 compounds, of which about 45 (0.4%) were called active. Rule as the data show it: active = inhibition mostly above about 83% (no sharp cut-off); inactive = mostly below about 52%. The full list was thinned out, with actives kept by preference.
# Tests used:
# [1] = BmaI1 acyl-homoserine lactone synthase inhibition – biochemical, fluorescence intensity, with counterscreen (AID 720554); settings: BmaI1 enzyme assay, measured here: counterscreen fluorescence % control, concentration not given here
# [2] = system: acyl-homoserine lactone synthase BmaI1 (Burkholderia mallei ATCC 23344); experiment: as above; settings: BmaI1 enzyme assay, stronger effect = higher value, concentration not given here
Structure (SMILES),inhibition [1] [%],inhibition [2]
COc1cc(C(=O)CSc2cccc[n+]2[O-])cc(OC)c1OC,6.5,87% (active)
c1ccc(NNC2=NCCCCC2)nc1,4.5,85% (active)
c1ccc(CNC2=NCCCCC2)nc1,-13,-8.5% (inactive)
COc1cccc(NC(=O)/C=N/O)c1,19.5,37.5% (inactive)
COc1cccc(Nc2nnc(SCC(=O)c3cc(C)n(C)c3C)s2)c1,9,20% (inactive)
Cc1csc(=Nc2ccccc2F)n1/N=C/c1ccncc1,-3,89% (active)
O=C(CCc1nc2ccccc2o1)Nc1cccc(-n2cnnn2)c1,6.5,16.5% (inactive)
Cn1c(N)c(C(=O)CSc2nc3sc4c(c3c(=O)n2Cc2ccco2)CCCC4)c(=O)[nH]c1=O,5,12.5% (inactive)
CC1Sc2ccc(C(=O)Oc3ccc4c(c3)OCO4)cc2NC1=O (stereo not drawn),2,35.5% (inactive)
CC(Sc1nnnn1-c1ccc(O)cc1)C(=O)c1ccccc1 (stereo not drawn),2.5,8.5% (inactive)
Oc1ccc(/C=N/n2c(-c3ccco3)csc2=Nc2ccc(F)cc2F)c(O)c1,19,34% (inactive)
CCN(CC)c1ccc(N=CN2CCOCC2)cc1,-31,53% (inactive)
Cc1ccc(Cn2c(=S)[nH]c3ccccc32)cc1,3,97% (active)
COC(=O)C1=C(C)NC(C)=C(C(=O)OC)C1C(=O)OCC(=O)Nc1cccc2nsnc12,-2,-15% (inactive)
CC(C)NC(=S)NNc1ncc(C(F)(F)F)cc1Cl,8,89% (active)
NCCCOC1CCCCC1,11,16.5% (inactive)
O=Nc1c(O)[nH]c2c(C(F)(F)F)cccc12,11,13% (inactive)
Cc1csc(Cc2nc3ccccc3n2C)n1,8,16% (inactive)
Cn1cccc1C(=O)Nc1ccc2c(c1)nc1n2CCCCC1,27,18% (inactive)
COc1ccc(COC(=O)c2cc(O)c3ccccc3c2O)cc1F,19.5,84.5% (active)
CN(CC(=O)Nc1ccc(Cl)cc1)C(=O)c1ccc(OC(F)F)cc1,17,13% (inactive)
CC1=C/C(=N\NC(=O)COc2ccc(C#N)cc2)CC(C)(C)C1,2,9% (inactive)
CCC(C)N=C1NC(=O)C(CC(=O)NCc2ccccc2)S1 (stereo not drawn),8.5,10.5% (inactive)
CN1/C(=C\C=Nc2ccccc2N)C(C)(C)c2ccccc21,-25,-9% (inactive)

Structure (SMILES),inhibition [1] [%],inhibition [2]
COc1cccc(N2C(=O)CC(n3nc(Nc4cccc(C)c4)sc3=S)C2=O)c1 (stereo not drawn),27.5,102% (active)
COc1cccc(N=C2NNC(C)=C(C(=O)N(C)C)S2)c1,13.5,88.5% (active)
COc1ccccc1NC1CC(=O)N(c2cccc(Cl)c2)C1=O (stereo not drawn),10.5,17.5% (inactive)
Cc1nnc(SC(C)C(N)=O)n1Cc1ccccc1 (stereo not drawn),-2,9.5% (inactive)
COC(=O)COc1ccc2ccc(=O)oc2c1,-9.5,-8% (inactive)
Cn1c(-c2ccco2)n[nH]c1=S,80,96.5% (inactive)
Ic1ccc(-c2ncc3ccccn23)cc1,11,17.5% (inactive)
Cc1csc(C(C#N)C(=O)CSc2ccc3c(c2)OCCO3)n1 (stereo not drawn),0,16% (inactive)
CCOC(=O)C1CCN(C(C)C(=O)Nc2ccc(C(C)C)cc2)CC1 (stereo not drawn),3,9.5% (inactive)
Oc1c(C(c2ccccn2)N2CCN(c3ccc(F)cc3)CC2)cc(Cl)c2cccnc12 (stereo not drawn),-13.5,0.5% (inactive)
CNC(=O)c1sc(CN2C(=O)c3ccccc3S2(=O)=O)nc1C,-7,91% (active)
COC(=O)c1ccc(C(c2c(O)ccc3ccccc23)N2CCOCC2)cc1 (stereo not drawn),11,18% (inactive)
COC(=O)c1c(C)oc(C)c(C(=O)OC)c1=O,2.5,1.5% (inactive)
Cc1ccc(C(=O)NCCN2C(=O)S/C(=C\c3ccc(F)cc3)C2=O)cc1NC(=O)c1ccco1,-9.5,6.5% (inactive)
CN(C)Cc1ccccc1C#N,1,-3.5% (inactive)
O=C(CN1C(=O)c2ccccc2S1(=O)=O)N1N=C(c2ccc(Cl)cc2)CC1c1ccco1 (stereo not drawn),10.5,15% (inactive)
CN(C)C(=O)CN1C(=O)c2ccccc2S1(=O)=O,-3,2% (inactive)
Cc1cc(C)nc(SCC(=O)OCCN2C(=O)c3ccccc3C2=O)n1,9.5,18% (inactive)
CC(=O)NS(=O)(=O)c1ccc(N)cc1,9.5,-0.5% (inactive)
CC(C)NC(=S)NNc1ccccc1C(F)(F)F,-31,14% (inactive)
CC1Cc2ccccc2N1CC(=O)NCc1ccc2c(c1)OCO2 (stereo not drawn),-28,48% (inactive)
Cc1ccc2nc(N3CCCC3)nc(-c3ccccc3)c2c1,2.5,3% (inactive)
Oc1cc2c(cc1C(c1ccc(C(F)(F)F)cc1)N1CCN(c3ccccc3)CC1)OCO2 (stereo not drawn),5,5.5% (inactive)
Cc1sc2c(c1C)C1=NS(=O)(=O)CCN1C=N2,10,88.5% (active)

Structure (SMILES),inhibition [1] [%],inhibition [2]
FC(F)n1c(=S)[nH]c2ccccc21,0.5,13.5% (inactive)
Cc1cc(C)nc(SC2=C(Nc3ccc(O)cc3)C(=O)N(Cc3ccccc3)C2=O)n1,26.5,86.5% (active)
Cc1cc(C(=O)CN(Cc2ccco2)S(=O)(=O)/C=C/c2ccccc2)c(C)n1C,0.5,2.5% (inactive)
CCn1c(-c2ccccc2)c(C(=O)CN2CCN(C)CC2)c2ccccc21,2.5,38% (inactive)
CCOC(=O)C(Sc1n[nH]c(N)n1)c1ccccc1 (stereo not drawn),13.5,15.5% (inactive)
O=C(CN1CCN(S(=O)(=O)Cc2ccccc2)CC1)Nc1ccc2[nH]c(=O)[nH]c2c1,15.5,35.5% (inactive)
O=C1CCc2ccccc2N1,-5,-11% (inactive)
Cc1cc(C)nc(SC2=C(N3CCC(C)CC3)C(=O)N(Cc3ccccc3)C2=O)n1,4.5,14% (inactive)
O=C1NC(C(=O)O)Cc2ccccc21 (stereo not drawn),9,15% (inactive)
COc1ccccc1C(=O)NC(=O)CSc1cccc[n+]1[O-],10,16.5% (inactive)
CCOC(=O)c1c(N)sn(-c2ccccc2)c1=S,14.5,17% (inactive)
CC(=O)NCCc1ccc(-c2csc(N)n2)cc1,41,24% (inactive)
CC1(C)CC(NCc2cc(Cl)c3c(c2)OCCCO3)CC(C)(C)N1,4.5,10% (inactive)
COc1ccc2c(CN3CC=C(c4ccccc4)CC3)cc(=O)oc2c1,8,4.5% (inactive)
Cc1ccccc1N1C(=O)Cc2ccccc2C1=O,2,16.5% (inactive)
Nn1c(NNC(=O)c2ccccc2)nnc(-c2cccs2)c1=O,11.5,92% (active)
COc1cccc(CC(=O)Nc2cccc(OC)c2)c1,2,8.5% (inactive)
Cc1cc(O)c(CN2CC=C(c3ccccc3)CC2)cc1C(C)C,-16,-85.5% (active)
Cc1ccccc1CSCc1nc(N)nc(Nc2ccccc2C)n1,4,7% (inactive)
CC(Sc1nnc(-c2ccccc2)o1)C(=O)N(C)c1ccccc1 (stereo not drawn),9,7% (inactive)
FC(F)Oc1ccc(NC(=S)NC2CCCC2)cc1,-10.5,-12.5% (inactive)
Nc1nc(N)c2nc(-c3ccccc3)c(N)nc2n1,21,5% (inactive)
CCN(CC)S(=O)(=O)c1ccc2c(c1)CCCN2,-4,18% (inactive)
S=c1[nH]cc2ccccn12,5.5,96.5% (active)

Structure (SMILES),inhibition [1] [%],inhibition [2]
COC(=O)Cc1c(C(=O)OC)sc(N)c1C#N,0.5,5.5% (inactive)
Cc1csc(SCC(=O)c2ccc(S(=O)(=O)N3CCCCC3)cc2)n1,21.5,58.5% (inactive)
Sc1ccc2c(c1)OCCCO2,3.5,38% (inactive)
COc1ccc(C(=O)OCc2ccccc2F)c(OC)c1OC,12.5,0% (inactive)
CCn1c(C)nc2cc(C#N)ccc21,6,8% (inactive)
COc1ccc(N2CCN(C(=S)Cc3ccccc3)CC2)cc1,5,8.5% (inactive)
Oc1ccc(/C=N/NC(=S)Nc2ccc(Cl)cc2Cl)c(O)c1O,15.5,84% (active)
CC(C)(C)Cc1nc2ccccc2[nH]1,18,20.5% (inactive)
O=C(OCC(=O)N1CCC(Cc2ccccc2)CC1)c1ccc(O)cc1,-7.5,2.5% (inactive)
CN(C)S(=O)(=O)c1cccc(COC(=O)c2cn(-c3ccccc3)nc2-c2cccs2)c1,-2.5,8.5% (inactive)
Cc1cc(C(=O)OCC(=O)c2ccc(NC(=O)CC(C)C)cc2)no1,14.5,13.5% (inactive)
COc1cccc(-n2c(SC3CCOC3=O)nc3ccccc3c2=O)c1 (stereo not drawn),13.5,14.5% (inactive)
N#Cc1ccc(CSc2nncn2-c2ccccc2)cc1,-2,-5.5% (inactive)
NNc1nc(-c2ccccc2)c2cc(Br)ccc2n1,16.5,91% (active)
CCOC(=O)C1CCN(Cn2c(=S)oc3ccc(S(=O)(=O)CC)cc32)CC1,-4,5% (inactive)
Cc1ccc(C(=O)OCC(=O)Nc2ccc(N(C)C)cc2)c(C)c1,-7.5,24.5% (inactive)
COc1ccc(Cc2nnc3n2N=C(c2ccc(CNC(C)=O)o2)CS3)cc1,6,15.5% (inactive)
O=C(CSc1ncc(C(F)(F)F)cc1Cl)N1CCN(S(=O)(=O)c2ccccc2)CC1,-4,8.5% (inactive)
COc1ccccc1C(=O)CSc1cccc[n+]1[O-],10,57% (inactive)
CN(C)C(CNC(=O)c1ccc2ncsc2c1)c1cccs1 (stereo not drawn),13,18% (inactive)
CC(C)Sc1nc2ccccc2n1CN1CCN(c2ccccn2)CC1,3,9% (inactive)
CC(=O)Nc1ccc(/C=N/N2C(=O)c3ccccc3C2=O)cc1,14.5,13% (inactive)
